{"source": "ChEMBL document CHEMBL1961873", "about": "“Compounds: GSK PKIS; Assays: Nanosyn kinase panel” (2012);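 also: mean percent inhibition of IRR, reported within the GSK PKIS screening panel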", "data": [{"molecular_target": "Insulin receptor-related protein (Homo sapiens) (UniProt P14616)", "sequence (P14616 27-742 limits assumed)": "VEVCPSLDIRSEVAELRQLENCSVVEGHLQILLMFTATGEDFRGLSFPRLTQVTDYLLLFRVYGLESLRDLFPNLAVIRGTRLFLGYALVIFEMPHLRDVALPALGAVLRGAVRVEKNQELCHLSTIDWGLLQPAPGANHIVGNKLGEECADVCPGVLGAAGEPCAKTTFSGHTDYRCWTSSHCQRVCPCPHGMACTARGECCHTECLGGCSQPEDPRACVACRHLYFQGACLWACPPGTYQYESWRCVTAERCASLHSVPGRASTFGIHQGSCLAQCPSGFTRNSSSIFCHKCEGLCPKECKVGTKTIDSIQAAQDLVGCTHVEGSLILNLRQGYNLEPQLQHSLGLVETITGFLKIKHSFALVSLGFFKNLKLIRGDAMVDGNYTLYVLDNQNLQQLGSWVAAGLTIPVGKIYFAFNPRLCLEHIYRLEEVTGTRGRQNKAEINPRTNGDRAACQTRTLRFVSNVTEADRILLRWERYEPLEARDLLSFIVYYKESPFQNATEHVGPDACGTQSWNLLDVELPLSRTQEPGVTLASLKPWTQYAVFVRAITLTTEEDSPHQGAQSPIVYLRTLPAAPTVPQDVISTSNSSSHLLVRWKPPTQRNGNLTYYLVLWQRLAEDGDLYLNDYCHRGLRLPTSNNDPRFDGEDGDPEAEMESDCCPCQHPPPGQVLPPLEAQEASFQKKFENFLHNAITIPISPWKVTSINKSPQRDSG", "sequence (P14616 747-1297 limits assumed)": "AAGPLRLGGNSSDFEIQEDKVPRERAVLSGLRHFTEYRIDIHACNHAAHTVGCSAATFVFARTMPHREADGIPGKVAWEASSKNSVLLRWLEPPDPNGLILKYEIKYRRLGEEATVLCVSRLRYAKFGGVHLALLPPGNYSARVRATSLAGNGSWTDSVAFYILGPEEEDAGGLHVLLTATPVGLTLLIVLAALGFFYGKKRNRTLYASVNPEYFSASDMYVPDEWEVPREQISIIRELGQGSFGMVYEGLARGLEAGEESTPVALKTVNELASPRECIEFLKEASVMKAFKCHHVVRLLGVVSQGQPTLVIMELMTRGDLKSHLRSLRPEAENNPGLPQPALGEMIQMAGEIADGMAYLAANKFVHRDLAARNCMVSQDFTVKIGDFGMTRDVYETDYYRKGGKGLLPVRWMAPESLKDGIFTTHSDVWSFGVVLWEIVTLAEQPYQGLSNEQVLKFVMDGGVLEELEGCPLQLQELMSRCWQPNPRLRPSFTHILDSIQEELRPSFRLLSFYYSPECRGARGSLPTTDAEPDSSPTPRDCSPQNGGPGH", "details": "at 0.1 µM", "units": {"inhibition": "%"}, "values": [{"smiles": "N#Cc1cccc(Nc2nccc(-c3cnn4ncccc34)n2)c1", "inhibition": 3.98}, {"smiles": "Cc1cc(O)cc(C)c1/C=C/c1cncc(C(=O)N(C)C)c1", "inhibition": 2.71}, {"smiles": "CN(C)CCCn1c(-c2nonc2N)nc2cnccc21", "inhibition": 2.59}, {"smiles": "COc1cccc(-n2ncc3c(N/N=C/c4ccc(S(C)(=O)=O)cc4)ncnc32)c1", "inhibition": 0.2}, {"smiles": "COc1cc(Nc2nccc(-c3cnn4ncccc34)n2)cc(OC)c1", "inhibition": 3.56}, {"smiles": "NC(=O)c1cccc(Nc2nccc(Nc3cccc(F)c3)n2)c1", "inhibition": -0.57}, {"smiles": "NS(=O)(=O)c1ccc(Nc2cc(-c3cccc(O)c3)n[nH]2)cc1", "inhibition": 6.28}, {"smiles": "CC(C)c1ccc(Nc2nccc(-c3cnn4ncccc34)n2)cc1", "inhibition": 2.81}, {"smiles": "O=C1Nc2ccccc2/C1=C/Nc1ccc2[nH]c(=O)[nH]c2c1", "inhibition": 3.85}, {"smiles": "CN1CCN(C(=O)c2ccc(NC(=O)Nc3ccc(N(C)c4ccnc(Nc5ccc(CS(C)(=O)=O)cc5)n4)cc3)cc2)CC1", "inhibition": -0.19}, {"smiles": "CCn1c(-c2nonc2N)nc2c(C#CC(C)(C)O)nc(OCCNC)cc21", "inhibition": 0.83}, {"smiles": "COc1cccc(-n2ncc3c(N/N=C/c4ccc(C)cc4)ncnc32)c1", "inhibition": 2.51}, {"smiles": "NS(=O)(=O)c1cccc(Nc2cc(-c3ccc(F)cc3)n[nH]2)c1", "inhibition": 1.9}, {"smiles": "Cc1cc(Cl)cc2c1NC(=O)C2=NNc1ccc(S(N)(=O)=O)cc1", "inhibition": -0.92}, {"smiles": "CN(C)C(=O)O[C@@H]1CN[C@@H](C#Cc2cc3ncnc(Nc4ccc(OCc5cccc(F)c5)c(Cl)c4)c3s2)C1", "inhibition": -1.28}, {"smiles": "CN(C)c1cc2c(Nc3ccc4c(cnn4Cc4ccccc4)c3)ncnc2cn1", "inhibition": 1.7}, {"smiles": "CN(C)C(=O)O[C@H]1CN[C@H](C#Cc2cc3ncnc(Nc4ccc(OCc5cccc(F)c5)c(Cl)c4)c3s2)C1", "inhibition": 0.79}]}]}
